PMC4336329 (PLoS ONE, 2015)
Among all 310,000 compounds or so, about 2,200 (0.71%) showed an effect of 50% or more. Effects have a minus sign here. The sample holds strong results, similar compounds and a random draw of the others, so the mix is not that of the screen.

What follows are molecules tested against human ether-à-go-go-related gene (hERG) potassium channel (human, UniProt Q12809) (assay: primary screen, population patch clamp on CHO cells stably expressing hERG; higher = less effect of the substance).
Sequence of human ether-à-go-go-related gene (hERG) potassium channel (Q12809 whole entry, looked up): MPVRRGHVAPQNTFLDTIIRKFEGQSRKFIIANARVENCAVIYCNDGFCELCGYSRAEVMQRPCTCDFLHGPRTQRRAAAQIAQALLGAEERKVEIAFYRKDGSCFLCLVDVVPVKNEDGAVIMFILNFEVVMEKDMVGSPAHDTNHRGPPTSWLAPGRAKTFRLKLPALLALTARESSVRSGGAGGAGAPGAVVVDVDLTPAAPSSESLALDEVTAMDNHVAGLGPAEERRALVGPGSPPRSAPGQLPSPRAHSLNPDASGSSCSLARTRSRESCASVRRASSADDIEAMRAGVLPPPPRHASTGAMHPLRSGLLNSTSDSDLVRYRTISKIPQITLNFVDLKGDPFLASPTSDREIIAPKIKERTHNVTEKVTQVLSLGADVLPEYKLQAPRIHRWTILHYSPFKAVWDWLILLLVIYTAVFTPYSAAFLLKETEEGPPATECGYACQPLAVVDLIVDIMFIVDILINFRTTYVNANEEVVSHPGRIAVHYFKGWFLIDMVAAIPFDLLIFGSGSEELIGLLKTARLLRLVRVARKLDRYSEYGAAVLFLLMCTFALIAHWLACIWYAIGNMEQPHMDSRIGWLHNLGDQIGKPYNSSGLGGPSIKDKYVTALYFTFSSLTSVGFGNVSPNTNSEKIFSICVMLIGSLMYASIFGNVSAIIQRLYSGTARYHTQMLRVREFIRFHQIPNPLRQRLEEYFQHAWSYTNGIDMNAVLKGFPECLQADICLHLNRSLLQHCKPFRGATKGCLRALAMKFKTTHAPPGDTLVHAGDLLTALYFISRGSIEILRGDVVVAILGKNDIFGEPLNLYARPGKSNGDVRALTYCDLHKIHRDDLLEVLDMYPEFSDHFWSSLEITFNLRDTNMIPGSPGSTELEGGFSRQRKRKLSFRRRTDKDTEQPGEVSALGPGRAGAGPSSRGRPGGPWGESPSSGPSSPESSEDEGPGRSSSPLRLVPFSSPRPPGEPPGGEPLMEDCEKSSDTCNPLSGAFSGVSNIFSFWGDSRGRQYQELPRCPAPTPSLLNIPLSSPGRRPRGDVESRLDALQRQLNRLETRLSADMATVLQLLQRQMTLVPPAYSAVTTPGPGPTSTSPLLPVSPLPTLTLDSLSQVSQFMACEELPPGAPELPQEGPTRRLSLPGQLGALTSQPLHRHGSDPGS

Row | Compound | hERG current change (%, negative = inhibition) at 1uM
1 | Cc1ccsc1C(=O)C1CCCN(Cc2ccc(-n3cccn3)cc2)C1 (stereo not drawn) | -3.18%
2 | CCC(C)(C)n1nnnc1C(c1cc2ccc(OC)cc2[nH]c1=O)N1CCc2ccccc21 (stereo not drawn) | 6.76%
3 | COc1ccccc1C(=O)NC1CCN(C(=O)Nc2ccc(C)cc2)CC1 | 10.5%
4 | Cn1c(=O)n(C)c2cc(S(=O)(=O)NCC(=O)O)ccc21 | 4.84%
5 | CC(C)C(c1nnnn1Cc1ccccc1)N(CCCO)Cc1cc2cc3c(cc2[nH]c1=O)OCO3 (stereo not drawn) | 10.4%
6 | c1ccc(CCn2c(SCc3ccccc3)nnc2-c2ccncc2)cc1 | -12.4%
7 | O=C(O)C(=O)O.OC1CCCN(CC(O)COC(c2ccc(F)cc2)c2ccc(F)cc2)C1 (stereo not drawn) | -14.2%
8 | Cc1cccc2cc(-c3nc4c(C)cccn4c3NCc3ccco3)c(=O)[nH]c12 | 2.58%
9 | O=C(NC(=S)Nn1cnc2c(cnn2-c2ccccc2)c1=O)c1ccc(Cl)cc1 | 11.4%
10 | COc1cc(C(=O)N[C@@H](C)C(=O)N2CCC3(CC2)NCCc2[nH]cnc23)cc(OC)c1OC | 15.3%
11 | Cc1ccc(C2=N/C(=C\c3cccnc3)C(=O)O2)cc1 | 3.52%
12 | CCOCCCN(C)C1CCN(C(=O)c2oc3ccccc3c2NC(=O)Cc2cccc([N+](=O)[O-])c2)CC1 | -83.8%
13 | CCOC(=S)SCC(=O)Nc1nc(-c2ccc(Br)cc2)cs1 | -92%
14 | CCOc1ccccc1N1CCN(C(=O)CCCN2C(=O)c3cccc4cccc(c34)C2=O)CC1 | 2.15%
15 | COc1cccc(CN2CCN(Cc3[nH]c4ccccc4c3C)CC2CCO)c1 (stereo not drawn) | -11.2%
16 | O=C(CC1CCCCC1)c1c(O)c2ccccc2oc1=O | -4.69%
17 | CCCCCCC(=O)Nc1ccc(Cl)cn1 | 12.1%
18 | Cc1ccc(N2CC(O)Cn3c2nc2c3c(=O)n(C)c(=O)n2C)cc1 (stereo not drawn) | 13.5%
19 | CCN(CC)CCNCC(O)(c1ccc(Cl)cc1)c1ccc(Cl)cc1 | -84.4%
20 | [O-][Cl+3]([O-])([O-])[O-].c1ccc(-c2[nH]c(-c3ccccc3)[n+](CC3CO3)c2-c2ccccc2)cc1 (stereo not drawn) | -2.8%
21 | S=C(NC1CCCCC1)N1CCN(C/C=C/c2ccccc2)CC1 | 3.77%
22 | O=C(NCc1ccco1)C(NS(=O)(=O)c1cccc2nsnc12)c1ccccc1 (stereo not drawn) | 7.81%
23 | CC(C)OCCCn1c(=NC(=O)c2cccs2)c(C#N)cc2c(=O)n3ccccc3nc21 | -67.1%
24 | CSc1nnc(-c2ccc(O)cc2)n1C | -1.62%
25 | CCNc1nc(SCC(=O)OC)nc(N(C)C)n1 | -1.18%
26 | Cc1cc(N2C(=O)C(O)=C(C(=O)c3cccs3)C2c2ccc(F)cc2)no1 (stereo not drawn) | 14.8%
27 | O=C(CCC1CCCCC1)NCCN1C2=NC[C@H](Cc3ccc(O)cc3)N2C[C@H]1Cc1ccc(O)cc1 | 12.5%

Row | Compound | hERG current change (%, negative = inhibition) at 1uM
28 | OC(COc1ccccc1)CN1CCCC1 (stereo not drawn) | 9.18%
29 | CCOc1cc(/C=C2\C(=O)ON=C2c2ccccc2)ccc1OC | 17.4%
30 | CN1CCN(CCc2nc3cc(NC(=O)COc4ccccc4)ccc3n2C)CC1 | -13.2%
31 | COc1cccc(OCC(O)CN2CCc3ccccc3C2)c1.Cl (stereo not drawn) | -57.6%
32 | O=C(CN1CCN(Cc2ccccc2)CC1)N/N=C/C=C/c1ccccc1[N+](=O)[O-] | -32.1%
33 | CCOC(=O)Cn1c2c(c(=N)c3c1CCC3)CCCC2.Cl | 12.8%
34 | O=C(COC(=O)c1cc[n+]([O-])cc1)Nc1cc([N+](=O)[O-])ccc1Cl | 13.7%
35 | O=C(N/C(=C/c1cccc([N+](=O)[O-])c1)C(=O)N1CCOCC1)c1ccc(Br)cc1 | -19.6%
36 | O=C(CCc1nc2ccccc2c(=O)[nH]1)N1CCN(C/C=C/c2ccccc2)CC1 | -12.3%
37 | COc1ccc(C2C(C(=O)N3CCN(c4ccccn4)CC3)CC(=O)N2c2ccc(OC)cc2)cc1 (stereo not drawn) | -50.6%
38 | CCOC(=O)N(NC(=O)C(O)(CC(C)C)CC(C)C)c1ccccc1 | 6.37%
39 | CCOc1ccccc1OCC(=O)Nc1ccc(S(=O)(=O)Nc2nc(C)cc(C)n2)cc1 | 0.94%
40 | CCCCN(C)CCCNC(=O)c1cn(C)c2ccc(S(=O)(=O)N(C)C3CCCCC3)cc2c1=O | -45.6%
41 | CCOc1ccc(OCCN2CCCCC2)cc1.O=C(O)C(=O)O | -4.9%
42 | Cc1cc(CSc2ccccc2C(=O)O)on1 | 11.6%
43 | CCc1ccc(-c2nc(CN3CCC(C(=O)NCCN(CC)c4ccccc4)CC3)c(C)o2)cc1 | -15.6%
44 | CC(=O)c1ccc(-c2ccc(C(=O)NC3CC(C)(C)NC(C)(C)C3)o2)cc1 | -71.1%
45 | Cc1ccc(OCC(=O)N2CCN(Cc3ccc([N+](=O)[O-])cc3)CC2)cc1.O=C(O)C(=O)O | -85%
46 | CCCCCCNC(=O)c1cc(-c2ccco2)nc2ccccc12 | 7.12%
47 | CCOC(=O)N1CCC(N2CCCC(C(=O)c3ccc4cc(OC)ccc4c3)C2)CC1 (stereo not drawn) | -55.1%
48 | O=C(CCCN1CCC(O)(c2ccc(Br)cc2)CC1)c1ccc(F)cc1 | -75.7%
49 | CCCCCn1c(=NC(=O)c2cccnc2)c(C#N)cc2c(=O)n3cccc(C)c3nc21 | -5.66%
50 | O=C(O)C(=O)O.OC(COCc1ccco1)CN1CCN(c2ccccc2)CC1 (stereo not drawn) | 3.71%
51 | O=C(c1sc2ccccc2c1Cl)N1CCN(c2ncccn2)CC1 | 6.43%
52 | Cc1cc(C)nc(NS(=O)(=O)c2ccc(Br)cc2)n1 | 21.2%
53 | CC(C)C[C@H]1CN=C(Nc2ccccc2)N1CCC(C)c1ccccc1 (stereo partly drawn) | -8.04%
54 | Cc1cccc(Nc2cc(C)nc3ccccc23)c1.Cl | -33.5%
